Screens from PubChem.
Glioma ERSR ind = ER stress response induction in glioma; AID 602332; Potency, µM, actives largely listed as activators; 420,000 tested, 0.02% active; U87-MG GRP78 promoter luciferase reporter, 16 h; note: series mostly up to about 76 µM; nearly all actives have a fitted effect of over 35% in size
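ERSR induction read as luciferase luminescence (Bright-Glo, 10 min at room temperature) in stably transfected human U87-MG glioma cells exposed to compounds for 16 h, using GRP78 as sensor.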
a7 integrin act = activates integrin-mediated alleviation for muscular dystrophy | alpha7betagal myoblasts, beta-gal FDG fluorescence, 48 h | Potency, µM (highest dose often 38.3 µM), actives largely listed as activators | 350,000 tested, 0.064% active | AID 624291; note: nearly all actives have a fitted effect of over 60% in size
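alpha7betagal+/- myoblasts (passage 13, 250/well) treated 48 h at 37C with compounds at 1:260 dilution of DMSO stock. Lysed, then beta-galactosidase activity read as FDG fluorescence (ex 480/em 540) after 30 min, with pre-read for autofluorescence.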
ClpP mod = qHTS Assay for Activators of ClpP; purified B. subtilis ClpP, FRET peptide cleavage, 20 min; 340,000 tested, 1.9% active; AID 651965, 2013; ATP-dependent Clp protease proteolytic subunit (Bacillus subtilis (strain 168)), P80244; Potency, µM (doses to about 57.5 µM); active = well fitted falling curve with a large enough effect; inconclusive = small, poorly fitted or top-dose-only effect; inactive = no such curve, though single readings can be large or run the other way; note: the source files actives as falling curves though it sought activators and does not explain the sign; nearly all actives have a fitted effect of over 65% in size
Target sequence (P80244 whole entry, looked up): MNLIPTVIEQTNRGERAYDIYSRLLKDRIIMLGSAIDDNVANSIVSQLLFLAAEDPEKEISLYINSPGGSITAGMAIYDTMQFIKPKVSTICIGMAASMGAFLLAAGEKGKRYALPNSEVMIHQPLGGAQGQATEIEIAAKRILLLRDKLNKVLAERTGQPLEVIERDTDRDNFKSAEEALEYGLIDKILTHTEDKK
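Purified B. subtilis ClpP, 10 microg/mL final in Tris/HCl pH8 with KCl, BSA, glycerol and Tween-20, cleaved an Abz/nitrotyrosine-quenched decapeptide. Fluorescence (ex 320, em 430) was read at 0 and 20 min at room temperature. Delta was normalized to 5.8 microM ADEP and DMSO/no-enzyme controls.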
CBFb RUNX1 block = inhibitors of human CBF-beta and RUNX1 interaction. AlphaScreen CBFb-His/RUNX1-biotin binding, biochemical. Potency, µM (doses to about 59.8 µM), actives largely listed as inhibitors. 230,000 tested, under 10 active. AID 1477
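AlphaScreen proximity signal reports loss of binding between His-tagged CBF-beta and biotin-labelled RUNX1, each at 30 nM. Proteins are pre-associated for 20 minutes, compounds added for 15 minutes, then beads for 90 minutes, all at ambient temperature.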
Apoferritin bind = candidate novel general anesthetic via apoferritin binding; 350,000 tested, 0.074% active; apoferritin/1-aminoanthracene competitive binding, fluorescence; Potency, µM (doses to about 77.5 µM), actives largely listed as inhibitors; P02791; note: nearly all actives have a fitted effect of over 20% in size
Target sequence (P02791 2-175 limits assumed): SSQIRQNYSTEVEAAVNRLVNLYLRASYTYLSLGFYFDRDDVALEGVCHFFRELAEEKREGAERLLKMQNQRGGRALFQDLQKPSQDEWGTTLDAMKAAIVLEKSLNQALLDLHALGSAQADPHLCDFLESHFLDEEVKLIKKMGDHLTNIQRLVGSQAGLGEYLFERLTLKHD
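Concentration-response curves derived by four-parameter Hill fitting of normalized fluorescence, where compounds displaced 1-AMA from 10 uM horse apoferritin following a brief 10 min room-temperature incubation; propofol titration acted as positive control.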
N370S GC = inhibitors or activators of N370S glucocerebrosidase for Gaucher disease. P04062. N370S GC spleen homogenate, 4MU-glucoside fluorescence. Potency, µM (titrated, usually from 59.4 µM), actives largely listed as inhibitors. 330,000 tested, 0.092% active
A number is an active result; ! = a repeat was not active; [ ] = remark or other dose. Shown is part of a subset that was picked to be rich in hits. Unless noted, calls come from the whole dose curve; as a rule, active = well fitted curve in the direction sought with a large enough effect; inconclusive = small, poorly fitted or top-dose-only effect, or another doubt; inactive = no such curve, though single readings can be large; an effect the other way counts as inactive or inconclusive.

CCOC(=O)c1[nH]c2cc3c(cc2c1NC(=O)CN1CCN(CCO)CC1)OCO3 was read as Glioma ERSR ind inactive, a7 integrin act inactive, ClpP mod 25µM, CBFb RUNX1 block inactive, Apoferritin bind inactive and N370S GC inactive.
For CCN(Cc1cccc(S(=O)(=O)O)c1)c1ccc(C(=C2C=CC(=[N+](CC)Cc3cccc(S(=O)(=O)O)c3)C=C2)c2ccccc2S(=O)(=O)[O-])cc1 the results were Glioma ERSR ind inactive and ClpP mod inactive.
Screening COc1ccc(OCc2ccc(-c3nc(C#N)c(NCc4ccc(F)cc4)o3)o2)cc1 returned Glioma ERSR ind inactive, ClpP mod 32µM and Apoferritin bind inactive.
CCN(CCN(C)C)C(=O)C1CCN(S(=O)(=O)c2c(C)noc2/C=C/c2ccccc2F)CC1 was read as Glioma ERSR ind inactive, a7 integrin act inactive, ClpP mod inactive, Apoferritin bind inactive and N370S GC 7.1µM.
Cc1nc2c(C(=O)NC(C)c3ccccc3)cnn2c(C)c1Cc1ccccc1 (stereo not drawn) was read as Glioma ERSR ind inactive, ClpP mod 31.6µM and Apoferritin bind inactive.
For Cc1cccc(C)c1NC(=O)c1cc(S(N)(=O)=O)c(Cl)cc1O the results were Glioma ERSR ind inactive.
For COc1cccc(-c2nnc(-c3ccco3)o2)c1 the results were Glioma ERSR ind inactive, a7 integrin act inactive, ClpP mod inactive, CBFb RUNX1 block inactive, Apoferritin bind inactive and N370S GC inactive.
Cc1cc(N2CCCCCC2)nc2ccc(F)cc12 was read as Glioma ERSR ind inactive, a7 integrin act inactive and ClpP mod 28µM.
Screening Cc1ccccc1NCC(=O)N=Nc1c(O)[nH]c2ccc([N+](=O)[O-])cc12 returned Glioma ERSR ind inactive, a7 integrin act inactive, ClpP mod inactive, CBFb RUNX1 block inactive, Apoferritin bind inactive and N370S GC inactive.
For Cc1ccccc1NC(=O)c1sc2nc(N3CCOCC3)c3c(c2c1N)CCCC3 the results were Glioma ERSR ind inactive, a7 integrin act inactive, ClpP mod inactive, Apoferritin bind inactive and N370S GC inconclusive.
Screening O=[N+]([O-])c1ccc(Nc2nc(NCCN3CCOCC3)nc(Nc3ccc(I)cc3)n2)cc1 returned Glioma ERSR ind inactive and ClpP mod inactive.
Cc1cc(C)c(C)c(OCC(=O)N2CCCCCC2)c1 was read as Glioma ERSR ind inactive, a7 integrin act inactive, ClpP mod inactive, CBFb RUNX1 block inactive, Apoferritin bind 20µM and N370S GC inactive.
Cn1c(-c2cc3c(C(F)(F)F)nn(C)c3s2)n[nH]c1=S was read as Glioma ERSR ind inactive, a7 integrin act inactive, ClpP mod inconclusive, CBFb RUNX1 block inactive, Apoferritin bind inactive and N370S GC inactive.
Screening O=C(CSc1ccc(-c2ccc(F)cc2)nn1)N1CCCCC1 returned Glioma ERSR ind inactive, a7 integrin act inactive[7.66 µM], ClpP mod inactive, CBFb RUNX1 block inactive, Apoferritin bind inactive and N370S GC inactive.
For O=C(Nc1ccc(F)cc1F)c1cc2nc3c(c(C(F)(F)F)n2n1)CCCC3 the results were Glioma ERSR ind inactive, a7 integrin act inactive, ClpP mod inactive, CBFb RUNX1 block inactive, Apoferritin bind inactive and N370S GC inactive.
For Cc1ccc(S(=O)(=O)N2CCCCC2)cc1NC(=O)c1cncc(Br)c1 the results were Glioma ERSR ind inactive, a7 integrin act inactive, ClpP mod 11.2µM and N370S GC inactive.
Screening CCOc1ccc(N(Cc2cc3cc(OC)ccc3[nH]c2=O)S(C)(=O)=O)cc1 returned Glioma ERSR ind inactive, a7 integrin act inactive, ClpP mod 28.2µM, CBFb RUNX1 block inactive, Apoferritin bind inactive and N370S GC inactive.
CCOc1ccc2oc(-c3ccccc3)c(C(=O)N3CCN(C)CC3)c2c1 was read as Glioma ERSR ind inactive, a7 integrin act inactive, ClpP mod 11µM, CBFb RUNX1 block inactive, Apoferritin bind inactive and N370S GC inactive.
CC(C)(CNC(=O)c1cnn(-c2nccc(-c3ccccc3F)n2)c1C1CC1)N1CCOCC1 was read as Glioma ERSR ind inactive.
Screening Cc1cc(C)c2c(c1)-c1cc(C)nn1C(c1ccc3c(c1)OCO3)N2 (stereo not drawn) returned Glioma ERSR ind inactive, a7 integrin act inactive, ClpP mod 32µM, CBFb RUNX1 block inactive, Apoferritin bind inactive and N370S GC inconclusive.
Cc1cc(C(=O)Nc2ccccc2-c2nc(CNC(=O)c3sc(C)nc3C)c(C)o2)c(C)o1 was read as Glioma ERSR ind inactive.
COc1cc(/C=C2\SC(=S)N(Nc3ccccc3)C2=O)ccc1O was read as Glioma ERSR ind inactive, a7 integrin act inactive, ClpP mod 28.2µM, CBFb RUNX1 block inactive, Apoferritin bind inactive and N370S GC inactive.
For COC(=O)[C@@H]1CCCN1Cc1ccc2c(c1)CN(Cc1ccccc1F)CCO2 the results were Glioma ERSR ind inactive.
`CC(=O)Nc1ccc(NC(=S)NC(=O)c2ccc([N+](=O)[O-])cc2)cc1` gave Glioma ERSR ind inactive, a7 integrin act inactive, ClpP mod 6.31µM, CBFb RUNX1 block inactive, Apoferritin bind inactive and N370S GC inactive.
`Cc1ccc(C(=O)NCC(=O)OCC(=O)c2ccc3c(c2)NC(=O)CO3)cc1C` gave Glioma ERSR ind inactive, a7 integrin act inactive, CBFb RUNX1 block inactive, Apoferritin bind inconclusive and N370S GC inactive.
`OC(COCc1cccs1)CN1CCN(c2ccccc2Cl)CC1` (stereo not drawn) gave Glioma ERSR ind inactive, a7 integrin act inactive, ClpP mod inactive, CBFb RUNX1 block inactive, Apoferritin bind inactive and N370S GC inactive.
S=C(Nc1ccc(Oc2ccccc2)cc1)N(CCCN1CCOCC1)Cc1ccccn1 was read as Glioma ERSR ind inactive, a7 integrin act inactive, CBFb RUNX1 block inactive, Apoferritin bind inactive and N370S GC 10µM.
For COc1ccc(C(CNC(=O)c2cccc(S(=O)(=O)N3CCOCC3)c2)N2CCOCC2)cc1 (stereo not drawn) the results were Glioma ERSR ind inactive, a7 integrin act inactive and ClpP mod inactive.
For COCC1CCCN(Cc2ccc3c(c2)CN(C(=O)c2sc(C)nc2C)CCO3)C1 (stereo not drawn) the results were Glioma ERSR ind inactive.
For Cc1nc2c(cnn2-c2ccccc2)c(=O)n1/N=C/c1ccccc1 the results were Glioma ERSR ind inactive, a7 integrin act 10µM, ClpP mod inactive, CBFb RUNX1 block inactive, Apoferritin bind inactive and N370S GC inactive.
